Results filed as inconclusive are left out. Entries that show only a call come without a potency. The source made the active and inactive calls. Calls follow the shape of the full dose curve.
Target: 5-hydroxytryptamine receptor 2A (Homo sapiens) (UniProt P28223)
Test: 5-hydroxytryptamine receptor 2A (HTR2A) small molecule agonists, cell-based qHTS assay (AID 1963587); also: nearly all actives have a fitted effect of over 30% in size
Details: HTR2A-CHO cells, calcium flux fluorescence, agonist mode; series mostly up to 76.8 µM
Text: National Center for Advancing Translational Sciences [NCATS]
Division of Preclinical Innovation [DPI]
U.S. Environmental Protection Agency [EPA]
National Institutes of Environmental Health Sciences [NIEHS]
National Toxicology Program [NTP]
U.S. Food and Drug Administration [FDA]
The HTR2A receptor is a subtype of the 5-HT2 receptor that belongs to the serotonin receptor family and is a G protein-coupled receptor (GPCR). The HTR2A-CHO cell line stably expressing human 5-hydroxytryptamine receptor 2A (HTR2A) can be used for screening agonists of interactions between 5-HT2 and its ligands. The HTR2A-CHO calcium flux assay is a homogeneous fluorescence-based assay for detecting the intracellular calcium level using FDSS kinetic plate reader system.
HTR2A-CHO cells were dispensed at 2000 cells/3uL/well in 1536-well black-clear bottom plates using a Multidrop Dispenser. After the assay plates were incubated at a 37 C/5% CO2 incubator for 18 h, 3 uL of Dye Loading Buffer was transferred to the assay plate by a Flying Reagent Dispenser. The assay plates were incubated at 37 C for 1h. For agonist mode, 23 nL of compounds dissolved in DMSO, positive controls or DMSO only was transferred to the assay plate by a pin tool. The fluorescence intensity in the plates was measured using FDSS 7000EX kinetic plate reader for 2 min at 1 sec intervals.

5-hydroxytryptamine receptor 2A (Homo sapiens), sequence (P28223 whole entry, looked up): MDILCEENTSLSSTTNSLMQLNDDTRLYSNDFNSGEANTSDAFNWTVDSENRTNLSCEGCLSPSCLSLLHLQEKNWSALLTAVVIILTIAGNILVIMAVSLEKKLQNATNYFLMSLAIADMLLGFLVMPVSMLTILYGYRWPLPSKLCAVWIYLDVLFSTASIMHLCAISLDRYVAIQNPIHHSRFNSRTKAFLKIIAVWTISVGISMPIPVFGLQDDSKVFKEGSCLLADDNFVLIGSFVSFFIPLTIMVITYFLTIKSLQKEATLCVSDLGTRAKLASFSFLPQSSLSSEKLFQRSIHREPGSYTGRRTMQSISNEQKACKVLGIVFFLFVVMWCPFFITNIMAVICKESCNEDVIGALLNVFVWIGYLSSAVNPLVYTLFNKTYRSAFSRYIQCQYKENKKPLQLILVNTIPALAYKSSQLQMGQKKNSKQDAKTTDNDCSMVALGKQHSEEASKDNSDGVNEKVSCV

Row | SMILES | Potency | activation
1 | Nc1nccs1 | inactive | 
2 | CCCCCCCCC1CCC(=O)O1 (stereo not given) | inactive | 
3 | CC(=O)O[C@@H]1CC2C3CCc4cc(OC(=O)c5ccccc5)ccc4C3CCC2(C)[C@H]1OC(C)=O (stereo not given in full) | inactive | 
4 | CCCCCCCCCCCCCCCC(=O)OC |  | -0.493% [at 15.9 µM] (inactive)
5 | OCC1(CO)COCOC1 | inactive | 
6 | CC1(C)[C@@H]2CC[C@]3(C2)[C@@H]1C(=O)CCC3(C)C | inactive | 
7 | O=C(O)c1cccc(C[C@@H]2COc3ccc(OCc4nc5cc(F)ccc5s4)cc3[C@@H]2O)c1 | inactive | 
8 | CC[C@H](c1ccc(O)cc1)[C@@H](CC)c1ccc(O)cc1 | inactive | 
9 | N#Cc1cc(NC(=O)C(=O)O)c(Cl)c(NC(=O)C(=O)O)c1 | inactive | 
10 | CCC/C=C/CO | inactive | 
11 | C[C@@H]1O[C@@H](OC[C@H]2O[C@@H](Oc3c(-c4ccc(O)c(O)c4)oc4cc(O)cc(O)c4c3=O)[C@H](O)[C@@H](O)[C@@H]2O)[C@H](O)[C@H](O)[C@H]1O | inactive | 
12 | CCCCOC(=O)[C@H](C)O | inactive | 
13 | CC(C)(C)C1CCCCC1O (stereo not given) | inactive | 
14 | OCCOCCOCCOCCOCCO | inactive | 
15 | CCCOC(C)=O | inactive | 
16 | CCCCC(CC)COCC1CO1 (stereo not given) | inactive | 
17 | CC(=O)[O][Al][O]C(C)=O | inactive | 
18 | CC1(C)[C@H]2CC[C@](C)(C2)[C@H]1O | inactive | 
19 | CC(C)(O)Cc1ccccc1 | inactive | 
20 | O=C(O)c1cc(O)c(O)c(O)c1 | inactive | 

Row | SMILES | Potency | activation
21 | Cc1cc(C)cc(O)c1 | inactive | 
22 | CCCCCCCCCCCCOCC1CO1 (stereo not given) | inactive | 
23 | Cl/C(=C\n1cncn1)c1ccc(Cl)cc1Cl | inactive | 
24 | CC(C)C(=O)c1ccccc1 | inactive | 
25 | C=C(C)[C@H]1CC=C(C)C(=O)C1 | inactive | 
26 | CCOC(=O)c1ccc(O)c(O)c1 | inactive | 
27 | C[Si](C)O[Si](C)(C)O[Si](C)(C)O[Si](C)C | inactive | 
28 | CC(C)c1ccc(S(=O)(=O)O)cc1 | inactive | 
29 | O=S(=O)(O)c1cccc(S(=O)(=O)O)c1 | inactive | 
30 | CCCCCC(=O)CC | inactive | 
31 | CC(=O)C1(C)CC2=C(CCCC2(C)C)CC1C (stereo not given) | inactive | 
32 | CNC(=O)[C@H]1O[C@@H](n2cnc3c(NCc4cc(Cl)ccc4OCc4cc(C)no4)ncnc32)[C@H](O)[C@@H]1N | inactive | 
33 | CC(=O)CC(N)=O | inactive | 
34 | OC/C=C/CO | inactive | 
35 | CC(C)CCOCCC(C)C | inactive | 
36 | CCN(CCO)c1cccc(C)c1 | inactive | 
37 | CC(=O)N[C@@H](CC(C)C)C(=O)O | inactive | 
38 | CC(C)(CCl)c1ccccc1 | inactive | 
39 | O=P(O)(OCc1ccccc1)OCc1ccccc1 | inactive | 
40 | CC(C)c1ccccc1O | inactive | 

Reference: PubChem BioAssay (Tox21)
